PubChem BioAssay

What was measured:
[1] = system: Human papillomavirus type 1a protein E7 (residues 44-93); experiment: small molecules binding HPV E7 44-93 – biochemical, small-molecule microarray, residues 44-93, 635 nm fluorescence, primary screen (AID 1108); conditions: fluorescence 635 nm, higher = more signal;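 further: E7 fragment applied at 1 µg/mL in TBST for 1 h at 4 C; score combines spot fluorescence with its signal to noise ratio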
[2] = hepatitis C replication reporter changes, two-sided – Huh7 cells, luciferase reporter, HCV replication inhibitor project, primary screen (AID 1109); conditions: Huh7 HCV replicon luciferase reporter, 48 h; higher = more signal;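 further: huh7 hepatoma cells harbouring a luciferase neomycin HCV replicon reporter; luciferase luminescence as measure of HCV replicon replication; test concentration not given here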
[3] = target: Left-right determination factor 2 (Homo sapiens) (UniProt O00292); experiment: small molecules binding LEFTY2 protein – biochemical, small-molecule microarray, 635 nm fluorescence scan, primary screen (AID 1110); conditions: higher = more signal
[4] = target: Calmodulin-1 (Homo sapiens) (UniProt P0DP23); experiment: small molecules binding calmodulin-1 with EGTA – biochemical, small-molecule microarray, Cy5-labelled CALM1, profiling panel (AID 1111); conditions: Cy5-CALM1 binding fluorescence, higher = more signal;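 further: labelled calmodulin applied in Tris saline Tween buffer holding calcium plus EGTA and DTT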
[5] = target: Calmodulin-1 (Homo sapiens) (UniProt P0DP23); experiment: small molecules binding Ca-loaded calmodulin-1 – biochemical, small-molecule microarray, Cy5-labelled CALM1, plus calcium, artefact control for SMM control-protein annotation, profiling panel (AID 1112); conditions: Cy5-CALM1 binding fluorescence, higher = more signal;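 further: score merges spot fluorescence with signal to noise from triplicate slides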
[6] = probe aWnt5a binding to arrayed compounds – biochemical, biotinylated probe, 635/667 nm fluorescence, primary screen (AID 1113); conditions: small-molecule microarray, higher = more signal;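 further: score merges 667 nm fluorescence intensity with signal-to-noise per printed feature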
[7] = probe aShh binding to arrayed compounds – biochemical, biotinylated probe, 635/667 nm fluorescence, primary screen (AID 1114); conditions: small-molecule microarray, higher = more signal;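 further: probe is biotin-labelled aShh protein from a stem cell growth factor screen; measures binding of labelled protein to compounds printed on the slide; score merges feature fluorescence at 667 nm with signal-to-noise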
[8] = probe aNog binding to arrayed compounds – biochemical, biotinylated probe, 635/667 nm fluorescence, primary screen (AID 1115); conditions: small-molecule microarray, higher = more signal;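 further: probe is biotinylated aNog protein used at 0.15 µg/mL for 1 h at 4 C; z-score combines 667 nm fluorescence of each spot with its signal to noise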
[9] = target: Torsin-1A-interacting protein 1 (Homo sapiens) (UniProt Q5JTV8); experiment: compound microarray binding of lysate hLAP1 – cell lysate, small-molecule microarray, COS7 lysate, 635/667 nm fluorescence, primary screen (AID 1116); conditions: 635 nm fluorescence, higher = more signal
[10] = target: Alpha-bungarotoxin (Bungarus multicinctus) (UniProt P60615); experiment: compounds binding labelled alpha-BTX control protein – biochemical, small-molecule microarray, Alexa647 label, 635/667 nm fluorescence, artefact control for SMM control protein annotation, profiling panel (AID 1117); conditions: alpha-BTX-A647 binding fluorescence, higher = more signal
Alpha-bungarotoxin (Bungarus multicinctus), sequence (P60615 whole entry, looked up): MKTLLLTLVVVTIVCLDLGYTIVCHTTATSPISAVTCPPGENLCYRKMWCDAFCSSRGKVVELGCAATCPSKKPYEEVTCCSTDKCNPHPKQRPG

Left-right determination factor 2 (Homo sapiens), sequence (O00292 whole entry, looked up): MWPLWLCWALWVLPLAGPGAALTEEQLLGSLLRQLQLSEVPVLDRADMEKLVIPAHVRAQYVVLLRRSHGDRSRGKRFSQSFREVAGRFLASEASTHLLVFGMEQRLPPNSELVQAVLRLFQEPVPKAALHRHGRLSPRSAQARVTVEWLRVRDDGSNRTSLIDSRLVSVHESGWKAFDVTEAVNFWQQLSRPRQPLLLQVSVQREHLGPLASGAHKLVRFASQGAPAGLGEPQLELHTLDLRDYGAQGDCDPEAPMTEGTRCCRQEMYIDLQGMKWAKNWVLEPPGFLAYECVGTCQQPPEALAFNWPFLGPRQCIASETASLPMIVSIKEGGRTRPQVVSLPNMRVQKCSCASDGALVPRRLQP
Torsin-1A-interacting protein 1 (Homo sapiens), sequence (Q5JTV8 whole entry, looked up): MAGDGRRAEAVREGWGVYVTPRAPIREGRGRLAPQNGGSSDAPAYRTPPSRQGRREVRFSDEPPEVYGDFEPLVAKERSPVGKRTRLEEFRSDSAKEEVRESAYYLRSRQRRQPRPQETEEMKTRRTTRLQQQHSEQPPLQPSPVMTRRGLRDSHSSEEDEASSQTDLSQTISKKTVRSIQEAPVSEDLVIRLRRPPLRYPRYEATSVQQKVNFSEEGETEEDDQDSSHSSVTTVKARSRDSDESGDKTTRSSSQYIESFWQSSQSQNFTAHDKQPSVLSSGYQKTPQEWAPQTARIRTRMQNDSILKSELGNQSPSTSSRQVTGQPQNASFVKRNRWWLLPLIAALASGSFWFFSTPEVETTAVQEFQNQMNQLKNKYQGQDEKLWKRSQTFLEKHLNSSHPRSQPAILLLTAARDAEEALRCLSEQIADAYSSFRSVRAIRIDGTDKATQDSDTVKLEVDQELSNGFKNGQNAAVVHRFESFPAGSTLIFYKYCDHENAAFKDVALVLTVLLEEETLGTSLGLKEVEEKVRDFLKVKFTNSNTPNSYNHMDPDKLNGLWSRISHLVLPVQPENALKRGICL

| Compound | composite z-score [1] | z-score [2] | composite z-score [3] | composite z-score [4] | composite z-score [5] | composite z-score [6] | composite z-score [7] | composite z-score [8] | composite z-score [9] | composite z-score [10] |
| --- | --- | --- | --- | --- | --- | --- | --- | --- | --- | --- |
| CC(C)C(=C=CC[C@H](O)c1ccccc1OCCO)C[C@H](O)COCc1ccccc1 | 0.257 | -1.88 | -0.274 | 0.444 | -0.457 | -0.128 | -0.0681 | -0.391 | -0.251 | 0.257 |
| CCOC(=O)C1=CCC(c2cc3ccccc3[nH]2)N(CCN2CC(C(=O)OCC)=CCC2c2cc3ccccc3[nH]2)C1 (stereo not given) | 1.34 | -1.87 | 0.0083 | 0.884 | -0.608 | -0.0203 | 0.0639 | 0.302 | 0.0389 | 0.927 |
| CCOC(=O)C[C@H]1[C@H](OC(=O)Cc2ccc3c(c2)OCO3)[C@@H](NC(=O)c2ccc3ccccc3n2)c2cc(OCCCO)ccc2N1C(=O)Cc1ccc(OC)cc1 | 0.751 | -1.39 | 0.394 | 0.436 | 0.137 | -0.124 | 0.0723 | -0.0184 | 0.6 | 0.597 |
| COC(=O)[C@@]1(Cc2ccc(OC)cc2)[C@H]2c3cc(C(=O)N4CCCC4)n(Cc4c(CO)[nH]cc(C)c4=O)c3C[C@H]2CN1C(=O)c1ccccc1 | -0.78 | -1.4 | -0.181 | 2.05 | 0.593 | 0.0328 | -0.156 | 0.947 | 2.32 | 0.12 |
| O=C(NC1CC1)[C@@H]1c2ccccc2C(=O)N(CC23CC4CC(CC(C4)C2)C3)[C@H]1c1ccc(CO)cc1 | 1.36 | -1.22 | 1.13 | 0.609 | -0.657 | -0.096 | -0.138 | -0.541 | 0.755 | 0.428 |
| CO[C@H]1O[C@H](CO)[C@@H](OC(=O)Nc2ccc3c(c2)OCO3)[C@H](OC(=O)Nc2ccccc2-c2ccccc2)[C@H]1OC(=O)Nc1ccccc1-c1ccccc1 | 1.08 | -3.79 | -0.0829 | 1.54 | -0.243 | 0.288 | -0.273 | 0.747 | 2.06 | 0.557 |
| CC(=O)c1ccc(C(O)C2C=CC3C(=O)N(c4ccccc4)C(=O)C3N2Nc2ccc(C(C)C)cc2)cc1 (stereo not given) | 0.637 | -0.674 | 0.438 | 0.889 | 0.0603 | -0.0519 | 0.0278 | 1.7 | 0.415 | 0.859 |
| O=C(NCc1ccccc1)[C@@H]1c2ccccc2C(=O)N(Cc2ccc(OC(F)(F)F)cc2)[C@H]1c1ccc(CO)cc1 | 0.259 | -1.1 | -0.725 | -0.437 | 0.284 | -0.0735 | -0.0813 | 0.868 | 1.15 | -0.0863 |
| COCCCNC(=O)[C@@]1(CCS(=O)(=O)c2ccccc2)COC(c2ccc(OCCCO)cc2)=N1 | 0.0612 | -0.46 | -0.241 | 2.65 | 1.26 | 0.0919 | 0.363 | 2.04 | 3.1 | 3.34 |
| O=C1C2C=CC(C(O)c3cccs3)N(Nc3ccc([N+](=O)[O-])cc3)C2C(=O)N1c1ccccc1 (stereo not given) | 0.759 | -0.6 | 0.318 | 0.439 | 0.123 | -0.0179 | 0.0684 | 0.668 | 1.01 | 0.69 |
| CC(C)=C1C(=O)C(c2ccccc2)=C2CN3C(=O)N(CCc4ccccc4)C(=O)[C@]3(C)[C@H]21 | 0.186 | -0.44 | -0.245 | 1.16 | 0.0844 | 0.0825 | 0.748 | 0.794 | 0.149 | 0.196 |
| C=CCC(OC(C)=O)[C@@H]1[C@@H](N(Cc2cc3ccccc3o2)C(=O)Cc2ccc(OC)cc2)c2cc(OCCCO)ccc2N1C(=O)c1ccc2ccccc2n1 (stereo not given in full) | -0.329 | -0.814 | 0.0809 | -0.154 | -0.292 | 0.0573 | -0.0362 | -0.0381 | 0.461 | 1.08 |
| Cc1ccc(C(C)CC(O)C2C=CC3C(=O)N(C)C(=O)C3N2Nc2ccccc2)o1 (stereo not given) | 1.4 | -0.955 | 0.79 | 0.0895 | -0.0452 | -0.0057 | -0.0769 | -0.213 | 0.163 | 0.6 |
| COC(=O)C1=CC(CCCO)=CC(c2cccs2)N(Cc2cc3c(cc2Br)OCO3)C=C1C(=O)OC (stereo not given) | 0.931 | -1.64 | 0.578 | 1.69 | 0.458 | 0.0618 | 0.246 | -0.0381 | 0.834 | 2.49 |
| O=C1C[C@@](C(=O)NCc2ccccc2)(c2ccc([N+](=O)[O-])cc2)[C@@H](c2ccc(CO)cc2)N1C1CCCCC1 | 0.653 | -1.24 | 0.399 | -0.175 | -0.386 | 0.0273 | 0.0697 | 0.786 | 1.46 | 1.72 |
| COCCOC(=O)N1C(=O)[C@@]2(c3cc(C#CCC(C(=O)OC)C(=O)OC)ccc31)[C@H](C(=O)Nc1nc3ccccc3s1)[C@H]1C(=O)O[C@H](c3ccccc3)[C@H](c3ccccc3)N1[C@@H]2c1ccc(OCCO)cc1 | 0.783 | -2.03 | 1.21 | 1.34 | -0.21 | 0.0377 | 0.0043 | -0.0242 | 1.38 | 0.752 |
| N#Cc1ccc(-c2cccc(=O)o2)cc1 | 0.561 | -0.0585 | 0.0266 | -0.179 | -0.564 | -0.0383 | -0.349 | 0.119 | -0.102 | 0.26 |
